Laboratory results from PubChem BioAssay (NCI).
This is part of a sample that, as a whole, favours compounds with a hit. Of some 83,000 tested, about 20% had one in any assay.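 How to read the values: 0–100, growth inhibition (40 = 60% inhibited); 0, no net growth; -100 to 0, cell death (-40 = 40% of starting cells died; -100 = all dead).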 A number with no mark means an inactive call. Active and inactive are the calls of the source. How the source made its calls: active means growth percent below 10; inactive means the rest.

How the values were obtained:
Test in all cases: NCI-60 one-dose screen, 48 h (100 = growth as untreated, 0 = no growth, -100 = all killed)
Conditions in all cases: 10 µM unless noted
NCI-H23 lung = test system: NCI-H23 lung
NCI-H226 lung = test system: NCI-H226 lung
NCI-H322M lung = test system: NCI-H322M lung
HOP-62 NSCLC = test system: HOP-62 NSCLC
NCI-H460 lung = test system: NCI-H460 lung
HOP-92 NSCLC = test system: HOP-92 NSCLC
NCI-H522 lung = test system: NCI-H522 lung
A549/ATCC NSCLC = test system: A549/ATCC NSCLC
786-0 renal = test system: 786-0 renal
COLO 205 colon = test system: COLO 205 colon
DU-145 prostate = test system: DU-145 prostate
MALME-3M melanoma = test system: MALME-3M melanoma
MDA-MB-231 breast = test system: MDA-MB-231 breast
RXF 393 renal = test system: RXF 393 renal
SF-268 CNS = test system: SF-268 CNS
SF-295 CNS = test system: SF-295 CNS
SF-539 CNS = test system: SF-539 CNS
UACC-257 melanoma = test system: UACC-257 melanoma
M14 melanoma = test system: M14 melanoma
K-562 leukemia = test system: K-562 leukemia

Compound | growth (NCI-H23 lung) [%] | growth (NCI-H226 lung) [%] | growth (NCI-H322M lung) [%] | growth (HOP-62 NSCLC) [%] | growth (NCI-H460 lung) | growth (HOP-92 NSCLC) | growth (NCI-H522 lung) | growth (A549/ATCC NSCLC) | growth (786-0 renal) [%] | growth (COLO 205 colon) | growth (DU-145 prostate) | growth (MALME-3M melanoma) | growth (MDA-MB-231 breast) [%] | growth (RXF 393 renal) | growth (SF-268 CNS) | growth (SF-295 CNS) [%] | growth (SF-539 CNS) | growth (UACC-257 melanoma) | growth (M14 melanoma) | growth (K-562 leukemia)
O=C1C=C2C(=CCOC2O)O1 (stereo unspecified) | 60.4 | 34.4 | 101 | 59.6 | 71.1% | -22.2% (active) | -79.9% (active) | 71.6% | 47.1 | -87.3% (active) | 9.48% (active) | -28.5% (active) | 66 | -74.8% (active) | 3.53% (active) | 89 | -33.6% (active) | -22.1% (active) | -18.9% (active) | 
CC(=O)O[C@@H]1CC[C@]2(C)[C@H]3CC[C@]4(C)C(=O)CC[C@H]4[C@@H]3C[C@@H]3SC(N)=N[C@@]32C1 | 79.6 | 83.4 | 89.7 | 70.1 | 38.7% | 78.8% | 8.26% (active) | 47.4% | 58.8 | 48.8% | 79.2% | 55.4% | 68.2 | 79.7% | 73.9% | 42.7 | 51.3% | 67.1% | 41.1% | 
ClCCN(CCCl)c1ccc(/C=N\N=C\c2ccc(N(CCCl)CCCl)cc2)cc1 | 62 | 28.9 | 74.2 | 39.1 | 14.7% | 76.7% | 11.1% | 13.6% | 31.7 | 37.4% | 42.4% | 109% | 64.9 |  | 40.7% | 10.7 | 1.3% (active) | 31% | 12.9% | 
N/C(=N/N=C/c1ccncc1)N[N+](=O)[O-] | 99.5 | 99.2 | 99.5 | 89.3 | 112% | 115% | 101% | 98.3% |  | 102% | 108% | 96.2% |  | 121% | 102% | 99.5 | 94.3% | 102% | 104% | 90%
O=C([O][Hg][CH2]C1COCC([CH2][Hg][O]C(=O)c2ccccc2)O1)c1ccccc1 (stereo unspecified) | 90.2 | 106 | 110 | 127 | 106% | 77% | -53.3% (active) | 105% | 104 | -23.1% (active) |  | -80.5% (active) | 105 | 87.5% | 104% | 96.8 | 113% | -69.4% (active) | 71.7% | 4.71% (active)
CCOC(=O)N1CC1 | 107 | 104 | 105 | 99.8 | 107% | 53% | 92.4% | 99.9% | 102 | 91.3% | 110% | 108% | 99.2 | 106% | 98.6% | 97.8 | 103% | 101% |  | 
COc1ccc(/C=C\c2cc(OC)c(OC)c(OC)c2)cc1NC(=O)/C=C/c1cc(OC)c(OC)c(OC)c1 | 25.7 | 46.8 | 55.1 | 45.5 | 55.2% | 55.5% | 34.3% | 56.6% | 39.9 | 42.1% | 95.2% | 58% | 63.9 | 1.99% (active) | 61.1% | 12.5 | 44.5% | 70.6% | 31.6% | 
CC1(C)N=C(N)N=C(N)N1c1ccc(CCC(=O)Nc2ccc(S(=O)(=O)F)cc2)c(Cl)c1 | 29.9 | 46.6 | 57.9 | 19.9 | 6.19% (active) | 33.7% | -0.414% (active) | -5.32% (active) | 20.6 | 45.3% | 40.2% | 83.1% | 51.7 |  | 28.1% | 30 | 11.9% |  | 23.4% | 
COC(=O)[C@@H](NC(=O)c1cn(CCC2CCCCC2)c2ccccc12)C(C)(C)C | 76.4 | 58.6 | 83.7 | 61.8 | 79.3% | 63.4% | 63.7% | 64.8% | 73.5 | 96.4% | 81.7% | 106% | 70.1 | 83.9% | 68.5% | 60.2 | 88.1% | 73% | 59.4% | 
